Ec RNAP inh – E. coli RNAP inhibitors, biochemical; DNA-directed RNA polymerase subunit beta (Escherichia coli (strain K12)), P0A8V2; E. coli RNA polymerase, fluorescence transcription assay; inhibition, %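 (tested at 10 µM)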; actives 0.2% (n = 62,000); in the data active = inhibition above about 20%;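 note: 0% = enzyme without compound and 100% = no enzyme blank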
CatG inh – human cathepsin G inhibitors, primary screen, biochemical, pooled compound mixtures, AMC fluorescence; actives 0.2% (n = 62,000); inhibition, % at 5 µM (by protocol); purified enzyme, AMC-tetrapeptide fluorescence; P08311; AID 581, 2007;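 active = inhibition above 20% in each of the two mixture wells holding the compound; inactive = inhibition of 20% or less in either well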;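 note: 0% = enzyme control without mixture and 100% = blank lacking enzyme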
Target sequence (P08311 21-244 limits assumed): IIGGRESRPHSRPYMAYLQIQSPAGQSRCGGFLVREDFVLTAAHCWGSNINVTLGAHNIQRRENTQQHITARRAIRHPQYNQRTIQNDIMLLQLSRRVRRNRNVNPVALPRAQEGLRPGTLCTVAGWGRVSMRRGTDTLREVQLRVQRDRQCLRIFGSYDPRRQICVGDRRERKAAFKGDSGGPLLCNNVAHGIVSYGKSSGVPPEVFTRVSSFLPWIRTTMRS
FXIIa mix inh – human factor XIIa inhibitors, primary screen, biochemical, pooled compound mixtures, fluorogenic substrate. purified FXIIa. actives 0.2% (n = 62,000). inhibition, % at 5 µM. Coagulation factor XII (Homo sapiens), P00748;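 note: 0% = enzyme without compound and 100% = no enzyme blank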
BAP1 inh – inhibitors of BAP1 deubiquitinase, primary screen, biochemical, Ub-AMC fluorescence, kinetic. Ubiquitin carboxyl-terminal hydrolase BAP1 (Homo sapiens), Q92560. recombinant BAP1, Ub-AMC hydrolysis fluorescence kinetic; hits give low values. calls only at 20 µM. actives 0.48% (n = 72,000). AID 436, 2006;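 active = activity remaining at or below 50% of control, provided the compound also passes the data quality filters; inactive = the rest, including low values that fail the filters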;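 note: 100% = DMSO wells rate and 0% = substrate alone blank rate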
FXIa inh mix – FXIa protease inhibitors in compound pools, primary screen, biochemical, 10-compound mixtures | Coagulation factor XI (Homo sapiens), P03951 | purified FXIa, fluorogenic substrate, pooled mixtures | inhibition, % at 5 µM | actives 0.19% (n = 62,000);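 note: each value is inhibition by a whole ten-compound pool holding the compound; 0% = enzyme with no mixture and 100% = wells lacking enzyme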
C1s block – complement C1s protease inhibitors, primary screen, biochemical, 10-compound mixtures | purified C1s, fluorogenic AMC substrate, pooled mixtures | mean inhibition % of two 10-compound mixtures (hits give high values), % at 5 µM (by protocol) | actives 0.16% (n = 62,000);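 active = inhibition above 20% in each of the two 10-compound mixture wells holding the compound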;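 note: 0% = enzyme wells lacking compound mixture and 100% = no-enzyme blank wells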
* = called active by the depositor; i = inactive; . = not tested or not shown; + = active, no number. Most compounds without a hit are left out; they make up all but 1.1% or so of the library. Cut-off read from the data, not from the text of the source, unless noted: active = inhibition above about 20% (passing the limit was not always enough); inactive = the rest.

SMILES	Ec RNAP inh	CatG inh	FXIIa mix inh	BAP1 inh	FXIa inh mix	C1s block
CCC(=O)Nc1cccc(-c2nc3ccccc3c(=O)o2)c1	-1.7	59.0*	2.7	i	4.1	37.4*
CCOC(=O)c1cccc(NC(=O)c2ccc(F)cc2)c1	.	.	.	i	.	.
COc1ccc(C(=O)n2ccc(C)n2)cc1Br	.	20.7*	3.6	i	15.6	20.4
COc1ccc(C(=S)N2CCN(C)CC2)cc1Br	-4.5	-14.3	3.2	i	-2.1	16.7
CCn1cnc2sc(C(=O)N(Cc3ccc(N(C)C)cc3)Cc3ccco3)c(C)c2c1=O	-5.6	3.9	-19.6	i	23.0*	-4.7
COc1ccc(-c2nnc(SCC(=O)c3[nH]c(C)c(C(C)=O)c3C)o2)cc1	5.1	5.7	-13.9	i	-5.6	-8.2
CN1CC2(Cc3c1ccc1ccccc31)C(=O)OC(C)(C)OC2=O	-19.3	42.0*	2.9	i	-3.6	-36.0
COc1ccccc1N1C(=O)C2C3C=CC(C3)C2C1=O (stereo not given)	-0.2	-3.8	20.6*	i	1.3	-0.2
Cc1ccc(Oc2cc(C)nc(-c3ccccc3O)n2)cc1	6.6	3.6	5.4	i	-0.1	2.5
O=C(c1ccco1)[C@@H]1[C@@H]2C(=O)N(c3ccc(F)cc3)C(=O)[C@@H]2C2c3ccccc3C=CN21 (stereo not given in full)	9.4	10.8	21.7	i	-1.2	2.3
O=C(NCc1n[nH]c(=S)n1-c1ccc(Br)cc1)c1ccc(S(=O)(=O)N2CCCC2)cc1	.	.	.	i	.	.
c1ccc(-c2ccccn2)nc1	.	.	.	i	.	.
COc1ccccc1CNC(=O)c1cnc2ccccn2c1=O	6.9	10.8	-0.3	i	20.9*	2.2
CC1(C)COCN1S(=O)(=O)c1ccc(C(=O)Nc2nnc(-c3ccc(Cl)s3)o2)cc1	5.6	10.1	10.8	i	11.2	23.1*
COc1ccc(N2CCN(Cc3cc(=O)oc4c3ccc3ccccc34)CC2)cc1	9.0	12.4	2.7	+	5.6	15.8
NC(=O)C1(N2CCCCC2)CCN(C(=O)Nc2ccccc2C(F)(F)F)CC1	6.6	36.6	6.4	i	22.2	25.3*
CCc1ccccc1N(C(=O)c1cccs1)C1C=CS(=O)(=O)C1 (stereo not given)	7.1	15.3	-2.2	i	10.7	60.2*
Cn1c2ccc(Br)cc2c2nc3ccccc3nc21	.	.	.	i	.	.
COc1ccc(-n2c(CNC(=O)c3ccc(S(=O)(=O)N4CCCC4)cc3)n[nH]c2=S)cc1	4.2	5.8	21.9*	i	-5.3	1.2
CN(C)c1cc(NC(=O)CN2CCOCC2)c2ccccc2n1	4.7	10.2	7.1	+	-3.5	-3.3
CCOC(=O)c1sc(NC(=O)COc2ccc(Cl)cc2)nc1-c1ccccc1	.	.	.	i	.	.
CCN1CCN(c2ccc(C(=O)Nc3ccc(Cl)cc3)cc2[N+](=O)[O-])CC1	.	.	.	i	.	.
CCc1cc(C(=O)OC)c(N2C(=O)C3C4C=CC(C4)C3C2=O)s1 (stereo not given)	8.1	-5.0	51.6*	i	6.9	-10.9
Cc1nc2ccccn2c1P(=O)(N1CCCCC1)N1CCCCC1	-3.0	4.2	20.5*	i	6.3	-5.4
COc1ccccc1-c1nc(-c2ccc(Br)cc2)no1	8.0	8.5	28.6*	i	2.6	7.3
CC(=O)c1ccc(S(=O)(=O)N(Cc2cc3cc4c(cc3[nH]c2=O)OCCO4)CC2CCCO2)cc1 (stereo not given)	4.5	-14.6	-3.9	i	1.4	-21.6
c1ccc(-c2n[nH]c(-c3ccccn3)n2)nc1	22.2*	-0.1	-2.3	i	6.6	-7.3
COCCCNC(CC(=O)Nc1ccccc1C(=O)OC)C(=O)O (stereo not given)	1.2	14.0	5.6	i	8.3	21.8*
COC(=O)c1ccc(S(=O)(=O)N(Cc2cc3cc4c(cc3[nH]c2=O)OCO4)C2CCCCC2)cc1	0.1	6.9	0.6	+	4.1	-4.7
O=C(CCCNS(=O)(=O)c1cccc2nsnc12)NC1CCCCC1	25.9*	-2.3	-22.3	i	5.8	-2.8

From PubChem BioAssay
